Screen size: about 310,000 compounds; about 2,200 (0.71%) showed an effect of 50% or more. The effect is printed as a negative number. Shown is part of a subset that was picked to be rich in strong results.
target: human ether-à-go-go-related gene (hERG) potassium channel (human, UniProt Q12809); experiment: primary screen, population patch clamp on CHO cells stably expressing hERG; higher = less effect of the substance
Sequence (Q12809 whole entry, looked up): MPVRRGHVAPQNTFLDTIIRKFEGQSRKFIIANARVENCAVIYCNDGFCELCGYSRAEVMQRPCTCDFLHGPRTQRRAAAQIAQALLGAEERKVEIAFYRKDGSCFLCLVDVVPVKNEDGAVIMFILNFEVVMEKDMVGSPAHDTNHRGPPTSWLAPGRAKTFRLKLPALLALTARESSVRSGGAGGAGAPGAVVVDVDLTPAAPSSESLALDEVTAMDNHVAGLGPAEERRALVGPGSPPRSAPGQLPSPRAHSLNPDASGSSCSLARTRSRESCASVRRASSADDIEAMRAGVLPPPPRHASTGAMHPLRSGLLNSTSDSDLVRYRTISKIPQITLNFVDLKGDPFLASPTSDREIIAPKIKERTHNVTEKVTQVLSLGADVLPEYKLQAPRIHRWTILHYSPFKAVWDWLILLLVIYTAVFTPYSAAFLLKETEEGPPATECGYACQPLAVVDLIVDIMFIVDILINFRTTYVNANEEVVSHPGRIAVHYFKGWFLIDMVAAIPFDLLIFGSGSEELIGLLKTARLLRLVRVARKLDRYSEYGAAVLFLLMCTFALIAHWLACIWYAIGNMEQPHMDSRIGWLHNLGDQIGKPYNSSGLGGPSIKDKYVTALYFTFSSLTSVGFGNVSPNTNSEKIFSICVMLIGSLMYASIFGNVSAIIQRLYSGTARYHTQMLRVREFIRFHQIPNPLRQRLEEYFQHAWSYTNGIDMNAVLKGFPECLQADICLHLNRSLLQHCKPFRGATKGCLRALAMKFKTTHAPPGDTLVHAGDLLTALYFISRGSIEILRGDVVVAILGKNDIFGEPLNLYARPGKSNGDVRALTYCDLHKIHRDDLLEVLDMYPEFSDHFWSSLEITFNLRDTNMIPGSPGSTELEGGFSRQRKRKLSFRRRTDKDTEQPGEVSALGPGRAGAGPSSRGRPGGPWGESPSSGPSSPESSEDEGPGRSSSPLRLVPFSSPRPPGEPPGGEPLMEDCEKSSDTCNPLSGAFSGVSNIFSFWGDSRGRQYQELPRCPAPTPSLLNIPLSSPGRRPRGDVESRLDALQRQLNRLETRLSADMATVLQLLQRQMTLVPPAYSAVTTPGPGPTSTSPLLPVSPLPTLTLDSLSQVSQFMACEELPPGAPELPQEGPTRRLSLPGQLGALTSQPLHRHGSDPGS

Row | SMILES | hERG current change (%, negative = inhibition) at 1uM [%]
1 | CCOc1ccc(S(=O)(=O)Nc2cccc(OC)c2)cc1 | -5.91
2 | CCCCCC(=O)Nc1cc(N(C)C)nc2ccccc12 | -77.9
3 | O=C(CC1SC(=Nc2ccc(OC(F)F)cc2)N(CCN2CCOCC2)C1=O)Nc1ccc(F)cc1F (centres unmarked) | -80.4
4 | O=C(C[n+]1cccc(CNC(=O)c2ccc(OC(F)F)cc2)c1)c1ccccc1.[Cl-] | 2.3
5 | CCN(CC(=O)Nc1c(F)cccc1F)C(=O)c1ccc2ncsc2c1 | 12.3
6 | COc1ccc(C(=O)Nc2nc(N3C(=O)c4ccccc4C3=O)n(-c3ccccc3)n2)cc1 | 3.14
7 | Cc1ccc(OCC(=O)N2CCC3(CC2)CC(=O)c2ccccc2O3)cc1 | -49
8 | COc1ccc(/C=C2\SC(=S)N(CC(=O)NC3CCS(=O)(=O)C3)C2=O)cc1 (centres unmarked) | 17.2
9 | Cc1ccc(COC(=O)c2cc([N+](=O)[O-])ccc2N2CCOCC2)cc1 | -21
10 | O=C(NC1CCCCCC1)c1ccc2nc3cc(Cl)ccc3c(=O)n2c1 | 4.2
11 | Cc1ccc(C)c(N2CCN(C(=O)c3ccc(Cn4c(=O)[nH]c5ccccc5c4=O)cc3)CC2)c1 | 11.6
12 | COc1cc(OC)c2nc(C)c3c(c2c1)N(c1ccc(O)cc1)CC3 | -57.2
13 | O=C(CNC(=O)c1nc[nH]c1C(=O)NCC(=O)OCc1ccccc1)OCc1ccccc1 | 10.3
14 | CCCCN(C(=O)c1cc(OC)c(OC)c(OC)c1)C1=CC2CCC(C1)N2C.Cl (centres unmarked) | 8.68
15 | CCN1C(=O)/C(=C\N2CCN(c3cccc(Cl)c3)CC2)SC1=S | 6.97
16 | CC1(c2ccc(OC(F)F)cc2)NC(=O)N(CC(=O)Nc2ccc(N3CCCCC3)cc2)C1=O (centres unmarked) | 18
17 | COc1cccc(CN2CCN(Cc3nc(C(C)C)cs3)CC2CCO)c1 (centres unmarked) | -20
18 | CC(CN1CCC(n2nccc2NC(=O)c2ccccc2Cl)CC1)c1ccccc1 (centres unmarked) | -43.6
19 | O=C(CSc1nnc(-c2ccc(O)cc2)o1)Nc1cccc(O)c1 | 17.7
20 | COc1ccc(NC(=O)CN2CCN(c3ccccc3Cl)CC2)cc1 | 1.08
21 | COc1ccc(/C=C(\NC(=O)c2ccc([N+](=O)[O-])cc2)C(=O)N2CCOCC2)cc1 | -54.9
22 | O=S(=O)(c1ccc(Cl)cc1)N1CCN(C2CCN(Cc3ccccc3)CC2)CC1 | -59
23 | CCc1ccc(Nc2ncc3c(n2)CC(c2ccco2)CC3=O)cc1 (centres unmarked) | 5.43

Reference: paper PMC4336329 (PLoS ONE, 2015)
